Reference: PubChem BioAssay (NCATS)
Inconclusive results are not listed. Values without a mark were called inactive. Calls follow the shape of the dose curve; as a rule, active = well fitted cell-killing curve with a large enough effect; inconclusive = small, poorly fitted or top-dose-only effect; inactive = flat fitted curve, though single readings scatter.

Experiment: qHTS assay to identify small molecule inhibitors of chordoma cells - UCH-2 (AID 1259356)
Details: UCH-2 chordoma viability, CellTiter-Glo ATP luminescence, 48 h; series mostly up to 46.1 µM; activity change, negative = inhibition: at the top concentration
Source text: NIH Chemical Genomics Center [NCGC]
Chordoma is a rare and slow growing tumor that can occur anywhere along the spine, from the base of the skull to the tailbone. Current treatment options for chordoma is surgery and radiation therapy for those who are not candidates for surgery. But chordomas tend to return in the same location or surrounding areas of the original tumor after surgery and/or radiation. Chemotherapy can slow down the progression of the tumor. As chordoma is slow growing, the general cytotoxic agents that kill fast growing cells are ineffective, and some patients have been reported to respond to molecularly targeted drugs.
NCATS Pharmaceutical Collection (NPC) containing approximately 3000 clinically approved and investigational drugs were used to screen at 15 concentrations in a chordoma cell lines, UCH-2, to identify small molecule compounds that can inhibit chordoma cell growth.
NCGC Assay Protocol Summary:
Human chordoma cell line UCH-2 was dispensed at 800 per well in 4uL of culture medium into white solid bottom 1536-well plates (Corning Life Sciences, Corning, NY) using a Multidrop Combi (Thermo Scientific, Waltham, MA) dispenser. The assay plates were incubated at 37 C and 5% CO2 for an overnight, and then 23nL of compounds dissolved in DMSO and positive control were transferred using a Pintool station (Wako, San Diego, CA). Compound treatment was followed by the addition of 1uL of the combination compounds (1uM Auranofin, 500nM each of Camptothecin, Doxorubicin, Rubitecan, and Topotecan) and assay medium to each well of the assay plates using Flying Reagent Dispenser (FRD, Aurora Discovery, San Diego, CA). The assay plates were incubated at 37 C and 5% CO2 for 48hr. Then 5uL of CellTiter-Glo reagent (Promega Corporation, Madison, WI) was added to each well of the assay plates using FRD. After 30min incubation at room temperature, the luminescence signal was quantified using a ViewLux plate reader (PerkinElmer, Shelton, CT).
% is scaled to controls: 0 for no effect and ±100 for the full control effect.

Row | SMILES | activity change, negative = inhibition
1 | COC(=O)C1=C(C#N)NC(C)=C(C(=O)OC(C)C)C1c1cccc([N+](=O)[O-])c1 (stereo not given) | 0.226%
2 | CO[C@H]1C=CO[C@@]2(C)Oc3c(C)c(O)c4c(O)c(c5c(nc6cc(C)ccn65)c4c3C2=O)NC(=O)/C(C)=C\C=C[C@H](C)[C@H](O)[C@@H](C)[C@@H](O)[C@@H](C)[C@H](OC(C)=O)[C@@H]1C | -3.03%
3 | CCOc1ccc2c(c1)C(C)=CC(C)(C)N2 | 1.99%
4 | COc1cc2c(cc1O)CCN[C@]21CS[C@@H]2c3c(OC(C)=O)c(C)c4c(c3[C@H](COC1=O)N1[C@@H]2[C@H]2c3c(cc(C)c(OC)c3O)C[C@@H]([C@@H]1O)N2C)OCO4 | -18.4%
5 | CC[C@@H](C(=O)[C@@H](C)[C@@H](O)[C@H](C)CCc1ccc(C)c(O)c1C(=O)O)[C@H]1O[C@](CC)([C@H]2CC[C@](O)(CC)[C@H](C)O2)C[C@@H]1C | 1.47%
6 | CCCCC/C=C\C/C=C\CCCCCCCC(=O)O | 0.545%
7 | O=C(Nc1ccc(Br)cc1)c1cc(Br)c(Br)s1 | -23.1%
8 | C[C@H](CCC(=O)O)[C@H]1CC[C@H]2[C@@H]3[C@H](O)C[C@@H]4C[C@H](O)CC[C@]4(C)[C@H]3CC[C@]12C | 3.3% [at 20.6 µM]
9 | CC(=O)O[C@]1(C(C)=O)CC[C@H]2[C@@H]3CCC4=CC(=O)CC[C@]4(C)[C@@]3(F)[C@@H](O)C[C@@]21C | 1.72%
10 | CCC1OC(=O)C[C@@H](O)[C@H](C)[C@@H](O[C@@H]2O[C@H](C)C[C@H](N(C)C)[C@H]2O)[C@@H](CC=O)C[C@@H](C)C(=O)/C=C/[C@]2(C)OC2C1C (stereo not given in full) | -29.2%
11 | CO[C@H]1C=CO[C@@]2(C)Oc3c(C)c(O)c4c(O)c(c(/C=N/N5CCN(C6CCCC6)CC5)c(O)c4c3C2=O)NC(=O)/C(C)=C\C=C[C@H](C)[C@H](O)[C@@H](C)[C@@H](O)[C@@H](C)[C@H](OC(C)=O)[C@@H]1C | 2.38%
12 | CO[C@H]1C=CO[C@@]2(C)Oc3c(C)c(O)c4c(O)c(c5c(c4c3C2=O)=NC2(CCN(CC(C)C)CC2)N=5)NC(=O)/C(C)=C\C=C/[C@H](C)[C@H](O)[C@@H](C)[C@@H](O)[C@@H](C)[C@H](OC(C)=O)[C@@H]1C | 6.47%
13 | O=C(O)c1cc(O)c2c(c1)[O][Bi][O]2 | 3.78%
14 | CC(=O)OCC(=O)[C@@]12OC3(CCCC3)O[C@@H]1C[C@H]1[C@@H]3CCC4=CC(=O)C=C[C@]4(C)[C@@]3(F)[C@@H](O)C[C@@]12C | 7.08%
15 | CCc1ccc2c(c1)N(CC(C)CN(C)C)c1ccccc1S2 (stereo not given) | 0.949%
16 | CCC(=O)OCC(=O)[C@@]1(OC(=O)CC)[C@H](C)C[C@H]2[C@H]3[C@H]([C@@H](O)C[C@@]21C)[C@@]1(C)C=CC(=O)C=C1C[C@H]3Cl | -1.74% [at 20.6 µM]
17 | CC(C)N=c1cc2n(-c3ccc(Cl)cc3)c3ccccc3nc-2cc1Nc1ccc(Cl)cc1 | 4.5% [at 20.6 µM]
18 | CC(=O)N[C@@H](CC(=O)N[C@@H](CCC(=O)O)C(=O)O)C(=O)O | 7.85%
19 | CO[C@@H]1[C@@H](O[C@@H]2O[C@H](C)[C@@H](O[C@H]3C[C@@](C)(O)[C@@H](O)[C@H](C)O3)[C@H](N(C)C)[C@H]2O)[C@@H](CC=O)C[C@@H](C)[C@@H](O[C@@H]2CC[C@H](N(C)C)[C@@H](C)O2)/C=C/C=C/C[C@@H](C)OC(=O)C[C@H]1O | 7.5% [at 20.6 µM]
20 | COC(=O)CCC(=O)CN | 6.96%

Row | SMILES | activity change, negative = inhibition
21 | CC[N+](C)(C)Cc1ccccc1Br | -4.61% [at 20.6 µM]
22 | C#C[C@]1(O)CC[C@H]2[C@@H]3CCC4=CCCC[C@@H]4[C@H]3C(=C)C[C@@]21CC | 9.17%
23 | C=CC1=C(C)C2=CC3=NC(=C(CC(=O)[O-])C4=NC(=C(C)C4=C([O-])[O-])C=c4[n-]c(c(C)c4CC)=CC1=N2)C(CCC(=O)[O-])C3C.[Cu+2].[Na+].[Na+].[Na+] (stereo not given) | -2.4%
24 | COc1ccc(C[C@@H](C)NC[C@H](O)c2ccc(O)c(NC=O)c2)cc1 | 4.71%
25 | CCCCC(=O)O[C@]1(C(=O)CO)[C@H](C)C[C@H]2[C@@H]3CCC4=CC(=O)C=C[C@]4(C)[C@@]3(F)[C@@H](O)C[C@@]21C | 2.98%
26 | CC(=O)Oc1c(C)cc(OCC(O)CNC(C)C)c(C)c1C (stereo not given) | 3.75%
27 | CC(O)CO (stereo not given) | 24%
28 | O=C(O)CN(CCN(CC(=O)O)CC(=O)O)CC(=O)O | 9.06%
29 | O=C(O)CCC(=O)C(=O)O | 6.41%
30 | CCCCCCCC/C=C\CCCCCCCC(=O)O | 3.14%
31 | CC(C)C(=O)OCC(=O)[C@@]12O[C@H](C3CCCCC3)O[C@@H]1C[C@H]1[C@@H]3CCC4=CC(=O)C=C[C@]4(C)[C@H]3[C@@H](O)C[C@@]12C | -14%
32 | CCOC(C)=O | 2.97%
33 | O=C1C(=O)c2ncccc2-c2cccnc21 | -28.3%
34 | CC(=O)N(CC(C)C(=O)O)c1c(I)cc(I)c(N)c1I (stereo not given) | -20.9% [at 20.6 µM]
35 | CCOC(=O)O[C@]1(C(=O)COC(=O)CC)CC[C@H]2[C@@H]3CCC4=CC(=O)C=C[C@]4(C)[C@H]3[C@@H](O)C[C@@]21C | 0.884% [at 20.6 µM]
36 | O=C(O)C1CCCN1 (stereo not given) | 3.49%
37 | CC(NNC(=O)c1ccccc1)c1ccccc1 (stereo not given) | 0.19%
38 | Clc1cc(Cl)c(OCC#CI)cc1Cl | 5.07%
39 | CCCC(=O)O[C@]1(C(=O)CCl)[C@H](C)C[C@@H]2[C@H]3CCC4=CC(=O)C=C[C@]4(C)[C@@]3(F)C(=O)C[C@@]21C | -0.0679%
40 | NCc1ccccc1CC(=O)N[C@@H]1C(=O)N2C(C(=O)O)=C(CSc3nnnn3CC(=O)O)CS[C@H]12 | 15% [at 20.6 µM]
